# From PubChem BioAssay
# “And” between values parts separate entries of the source, which are not always exact repeats. Identical values can stand only once. The source made the active and inactive calls.
# Assays:
# [1] = tested on: Plasmodium falciparum Sir2 (PF13_0152, Sir2A); experiment: pfSir2 binders on small-molecule microarrays, primary screen, biochemical, small-molecule microarray, 635 nm fluorescence (AID 1098); conditions: small-molecule microarray binding, fluorescence 635 nm; higher = more signal;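 note: score merges spot fluorescence intensity with its signal-to-noise ratio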
# [2] = small-molecule microarray binders of probe aDKK1, primary screen, biochemical, biotinylated probe, 635/667 nm fluorescence (AID 1099); conditions: higher = more signal;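 note: score merges 667nm spot fluorescence with signal to noise across triplicate slides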
# [3] = small-molecule microarray binders of probe aCHRDL2, primary screen, biochemical, biotinylated probe, 635/667 nm fluorescence (AID 1100); conditions: higher = more signal
# [4] = splicing luciferase reporter signal modulators, primary screen, spliceosome inhibition project, cell-based, HEK293, splice +/- reporter (AID 1101); conditions: luminescence, 24 h, higher = more signal, called active from +8 up or from −8 down;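 note: HEK293 cells carrying a splicing-competent luciferase reporter gene; test concentration not given here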
# [5] = target: Fibroblast growth factor 10 (Homo sapiens) (UniProt O15520); experiment: FGF10 binders on small-molecule microarrays, primary screen, biochemical, small-molecule microarray, 635 nm fluorescence (AID 1102); conditions: FGF10 binding, fluorescence 635 nm, higher = more signal
# Chain of Fibroblast growth factor 10 (Homo sapiens) (O15520 whole entry, looked up): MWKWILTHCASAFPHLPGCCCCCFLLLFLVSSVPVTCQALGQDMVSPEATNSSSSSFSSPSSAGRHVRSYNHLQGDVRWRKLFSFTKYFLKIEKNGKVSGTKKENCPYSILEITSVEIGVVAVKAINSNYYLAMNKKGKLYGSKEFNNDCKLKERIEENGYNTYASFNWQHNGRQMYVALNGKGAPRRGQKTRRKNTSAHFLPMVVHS
# [6] = tested on: glycogen synthase kinase-3 (GSK3A per assay name; protocol says GSK3B); experiment: GSK3 binders on small-molecule microarrays, primary screen, biochemical, small-molecule microarray, 635 nm fluorescence, GSK3A (AID 1103); conditions: small-molecule microarray binding, fluorescence 635 nm; higher = more signal; note: the record names both GSK3A and GSK3B
# [7] = target: Epidermal growth factor receptor (Homo sapiens) (UniProt P00533); experiment: EGFR binders on small-molecule microarrays, primary screen, biochemical, small-molecule microarray, 635 nm fluorescence (AID 1104); conditions: EGFR binding, higher = more signal;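 note: score merges 667 nm emission intensity with spot signal to noise over triplicate slides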
# Chain of Epidermal growth factor receptor (Homo sapiens) (P00533 whole entry, looked up): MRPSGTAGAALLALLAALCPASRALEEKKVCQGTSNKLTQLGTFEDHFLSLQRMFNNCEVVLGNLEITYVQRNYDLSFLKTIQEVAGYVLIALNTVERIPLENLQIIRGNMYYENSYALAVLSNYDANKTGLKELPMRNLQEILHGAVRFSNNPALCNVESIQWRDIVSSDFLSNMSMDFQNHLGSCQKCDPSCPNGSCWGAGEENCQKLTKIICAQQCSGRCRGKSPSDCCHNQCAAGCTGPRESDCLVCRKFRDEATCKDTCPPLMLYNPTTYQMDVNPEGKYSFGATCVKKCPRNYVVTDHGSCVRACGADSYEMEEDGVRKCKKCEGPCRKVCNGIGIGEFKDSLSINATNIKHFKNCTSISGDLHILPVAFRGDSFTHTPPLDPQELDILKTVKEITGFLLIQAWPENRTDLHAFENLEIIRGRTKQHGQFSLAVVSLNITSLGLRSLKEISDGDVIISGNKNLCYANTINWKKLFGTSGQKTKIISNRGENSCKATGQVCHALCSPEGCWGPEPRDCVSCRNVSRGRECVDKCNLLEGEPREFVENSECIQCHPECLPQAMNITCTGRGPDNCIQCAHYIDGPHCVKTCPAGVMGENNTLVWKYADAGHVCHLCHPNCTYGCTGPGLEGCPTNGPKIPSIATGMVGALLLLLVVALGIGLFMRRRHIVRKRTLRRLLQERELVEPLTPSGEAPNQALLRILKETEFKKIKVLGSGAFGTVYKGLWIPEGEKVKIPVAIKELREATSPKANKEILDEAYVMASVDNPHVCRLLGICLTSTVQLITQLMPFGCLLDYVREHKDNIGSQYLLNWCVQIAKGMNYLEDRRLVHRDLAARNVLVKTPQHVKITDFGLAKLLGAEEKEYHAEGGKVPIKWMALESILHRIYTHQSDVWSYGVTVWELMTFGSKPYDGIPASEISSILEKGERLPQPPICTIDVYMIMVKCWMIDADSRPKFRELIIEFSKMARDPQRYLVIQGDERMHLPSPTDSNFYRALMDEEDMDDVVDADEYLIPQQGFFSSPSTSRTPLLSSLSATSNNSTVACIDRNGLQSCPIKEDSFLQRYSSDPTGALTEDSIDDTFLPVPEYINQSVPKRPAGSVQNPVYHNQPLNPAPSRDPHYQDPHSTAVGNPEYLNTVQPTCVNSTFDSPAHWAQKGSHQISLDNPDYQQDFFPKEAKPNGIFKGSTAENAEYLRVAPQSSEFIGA
# [8] = target: Follistatin-related protein 3 (Homo sapiens) (UniProt O95633); experiment: FSTL3 binders on small-molecule microarrays, primary screen, biochemical, small-molecule microarray, 635 nm fluorescence (AID 1105); conditions: FSTL3 binding, higher = more signal;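 note: score merges emission near 667 nm and signal to noise per printed spot across three slides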
# Chain of Follistatin-related protein 3 (Homo sapiens) (O95633 whole entry, looked up): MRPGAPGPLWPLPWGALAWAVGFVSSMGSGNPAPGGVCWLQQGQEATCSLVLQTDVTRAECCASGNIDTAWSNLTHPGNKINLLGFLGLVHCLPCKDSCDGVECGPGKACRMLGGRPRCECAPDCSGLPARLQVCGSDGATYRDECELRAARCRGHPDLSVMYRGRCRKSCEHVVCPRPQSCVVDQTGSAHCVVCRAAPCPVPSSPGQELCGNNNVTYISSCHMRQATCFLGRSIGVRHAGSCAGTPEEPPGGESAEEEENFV
# [9] = target: Dickkopf-related protein 1 (Homo sapiens) (UniProt O94907); experiment: DKK1 binders on small-molecule microarrays, primary screen, biochemical, small-molecule microarray, 635 nm fluorescence scan (AID 1106); conditions: DKK1 binding, higher = more signal;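 note: score merges emission near 667 nm with signal to noise over three replicate slides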
# Chain of Dickkopf-related protein 1 (Homo sapiens) (O94907 whole entry, looked up): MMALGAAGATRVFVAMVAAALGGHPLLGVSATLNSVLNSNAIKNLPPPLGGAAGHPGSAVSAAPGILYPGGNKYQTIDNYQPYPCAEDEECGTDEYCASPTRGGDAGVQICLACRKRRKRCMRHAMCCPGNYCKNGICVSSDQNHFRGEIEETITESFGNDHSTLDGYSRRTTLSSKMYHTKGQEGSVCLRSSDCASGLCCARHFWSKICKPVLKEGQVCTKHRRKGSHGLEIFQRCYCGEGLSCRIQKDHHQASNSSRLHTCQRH
# [10] = tested on: Inhibin beta A chain (activin A); experiment: INHBA (activin A) binders on microarrays, primary screen, biochemical, small-molecule microarray, 635 nm fluorescence scan (AID 1107); conditions: small-molecule microarray binding, higher = more signal;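 note: mouse activin A protein probed at 4.33 µg/mL on printed slides; score merges bound-protein fluorescence near 667 nm with spot signal-to-noise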
# [11] = tested on: Human papillomavirus type 1a protein E7 (residues 44-93); experiment: HPV1a E7 fragment binders on microarrays, primary screen, biochemical, small-molecule microarray, residues 44-93, 635 nm fluorescence (AID 1108); conditions: small-molecule microarray binding, fluorescence 635 nm; higher = more signal;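 note: E7 fragment applied at 1 µg/mL in TBST for 1 h at 4 C; score combines spot fluorescence with its signal to noise ratio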
# [12] = modulators of HCV replicon luciferase signal, primary screen, HCV replication inhibitor project, Huh7 cells, luciferase reporter (AID 1109); conditions: 48 h, higher = more signal;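 note: huh7 hepatoma cells harbouring a luciferase neomycin HCV replicon reporter; luciferase luminescence as measure of HCV replicon replication; test concentration not given here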
# [13] = target: Left-right determination factor 2 (Homo sapiens) (UniProt O00292); experiment: LEFTY2 binders on small-molecule microarrays, primary screen, biochemical, small-molecule microarray, 635 nm fluorescence scan (AID 1110); conditions: LEFTY2 binding, higher = more signal
# Chain of Left-right determination factor 2 (Homo sapiens) (O00292 whole entry, looked up): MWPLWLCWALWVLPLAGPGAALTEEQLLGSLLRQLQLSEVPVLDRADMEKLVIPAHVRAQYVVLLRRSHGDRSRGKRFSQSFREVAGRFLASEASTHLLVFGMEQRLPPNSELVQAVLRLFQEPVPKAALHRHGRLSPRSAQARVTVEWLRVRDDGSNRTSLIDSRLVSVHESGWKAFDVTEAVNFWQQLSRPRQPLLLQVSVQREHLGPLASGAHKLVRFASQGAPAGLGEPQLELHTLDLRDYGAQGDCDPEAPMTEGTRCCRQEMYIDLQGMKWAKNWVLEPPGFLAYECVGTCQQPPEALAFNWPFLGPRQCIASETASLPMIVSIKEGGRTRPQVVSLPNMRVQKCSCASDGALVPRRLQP
# [14] = target: Calmodulin-1 (Homo sapiens) (UniProt P0DP23); experiment: CALM1 binders on microarrays, EGTA buffer, profiling panel, biochemical, small-molecule microarray, Cy5-labelled CALM1 (AID 1111); conditions: Cy5-CALM1 binding fluorescence, higher = more signal;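 note: labelled calmodulin applied in Tris saline Tween buffer holding calcium plus EGTA and DTT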
# [15] = target: Calmodulin-1 (Homo sapiens) (UniProt P0DP23); experiment: calcium-bound CALM1 binders on microarrays, profiling panel, artefact control for SMM control-protein annotation, biochemical, small-molecule microarray, Cy5-labelled CALM1, plus calcium (AID 1112); conditions: Cy5-CALM1 binding fluorescence, higher = more signal;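 note: score merges spot fluorescence with signal to noise from triplicate slides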
# [16] = small-molecule microarray binders of probe aWnt5a, primary screen, biochemical, biotinylated probe, 635/667 nm fluorescence (AID 1113); conditions: higher = more signal;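 note: score merges 667 nm fluorescence intensity with signal-to-noise per printed feature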
# [17] = small-molecule microarray binders of probe aShh, primary screen, biochemical, biotinylated probe, 635/667 nm fluorescence (AID 1114); conditions: higher = more signal;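 note: probe is biotin-labelled aShh protein from a stem cell growth factor screen; measures binding of labelled protein to compounds printed on the slide; score merges feature fluorescence at 667 nm with signal-to-noise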
# [18] = small-molecule microarray binders of probe aNog, primary screen, biochemical, biotinylated probe, 635/667 nm fluorescence (AID 1115); conditions: higher = more signal;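 note: probe is biotinylated aNog protein used at 0.15 µg/mL for 1 h at 4 C; z-score combines 667 nm fluorescence of each spot with its signal to noise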
# [19] = target: Torsin-1A-interacting protein 1 (Homo sapiens) (UniProt Q5JTV8); experiment: LAP1 binders from COS7 cell lysate, primary screen, small-molecule microarray, 635/667 nm fluorescence (AID 1116); conditions: COS7-hLAP1 lysate binding, 635 nm fluorescence, higher = more signal
# Chain of Torsin-1A-interacting protein 1 (Homo sapiens) (Q5JTV8 whole entry, looked up): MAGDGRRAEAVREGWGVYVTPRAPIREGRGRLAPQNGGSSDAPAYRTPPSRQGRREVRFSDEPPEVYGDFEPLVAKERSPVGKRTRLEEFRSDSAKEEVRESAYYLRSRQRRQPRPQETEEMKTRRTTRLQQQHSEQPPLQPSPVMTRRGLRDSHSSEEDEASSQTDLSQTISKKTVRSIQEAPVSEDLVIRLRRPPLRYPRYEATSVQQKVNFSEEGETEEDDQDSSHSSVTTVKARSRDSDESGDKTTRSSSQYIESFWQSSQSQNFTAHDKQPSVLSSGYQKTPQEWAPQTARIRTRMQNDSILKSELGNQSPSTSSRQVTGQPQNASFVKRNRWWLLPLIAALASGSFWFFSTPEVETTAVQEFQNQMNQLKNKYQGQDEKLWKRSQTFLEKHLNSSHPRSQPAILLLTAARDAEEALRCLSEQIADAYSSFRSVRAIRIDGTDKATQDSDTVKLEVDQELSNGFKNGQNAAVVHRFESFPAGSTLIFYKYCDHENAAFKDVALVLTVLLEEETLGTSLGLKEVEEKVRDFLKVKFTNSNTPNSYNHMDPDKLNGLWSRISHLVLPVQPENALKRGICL
# [20] = target: Alpha-bungarotoxin (Bungarus multicinctus) (UniProt P60615); experiment: alpha-bungarotoxin binders on microarray, profiling panel, artefact control for SMM control protein annotation, biochemical, small-molecule microarray, Alexa647 label, 635/667 nm fluorescence (AID 1117); conditions: alpha-BTX-A647 binding fluorescence, higher = more signal
# Chain of Alpha-bungarotoxin (Bungarus multicinctus) (P60615 whole entry, looked up): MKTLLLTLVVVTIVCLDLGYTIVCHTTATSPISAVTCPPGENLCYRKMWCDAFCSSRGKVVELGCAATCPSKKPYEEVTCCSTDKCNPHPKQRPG
Compound,composite z-score [1],composite z-score [2],composite z-score [3],z-score [4],composite z-score [5],composite z-score [6],composite z-score [7],composite z-score [8],composite z-score [9],composite z-score [10],composite z-score [11],z-score [12],composite z-score [13],composite z-score [14],composite z-score [15],composite z-score [16],composite z-score [17],composite z-score [18],composite z-score [19],composite z-score [20]
C=CCN(C(=O)C(c1cccs1)N(C(=O)/C=C\C(=O)O)C(C)(C)CO)C(C)(C)C (stereo not given),-0.387 and -0.159,-0.136 and -0.239,0.784 and 0.498,-1.67 (inactive) and -1.52 (inactive),-1.22 and -1.16,-0.489 and -0.532,-0.928 and -0.661,-1.54 and -1.07,-1.53 and -1.58,-0.792 and -0.643,-0.453 and -0.0211,-0.0094 and 0.0766,-2.3 and -1.73,-0.243 and -0.782,-0.403 and 0.164,-0.124 and -0.197,-0.0553 and -0.0769,0.945 and 0.25,0.78 and -0.351,0.489 and 0.895
CC(CO)N1C(=O)[C@@H]2C3C(=O)OCCC=C[C@H]3OC23C=CCN(c2ccc4ccccc4c2)C(=O)[C@@H]13 (stereo not given in full),0.971 and 0.0013,0.0565 and -0.627,0.691 and -0.64,0.132 (inactive) and 0.555 (inactive),-0.773 and -0.238,-0.236 and -0.0124,-1.06 and -0.897,-0.352 and 0.329,-1.6 and -0.929,0.665 and 0.142,1.24 and -0.698,-0.466 and -0.213,-1.21 and 0.0157,-0.482 and -1.21,0.0293 and -1.1,-0.203 and -0.183,0.0141 and -0.824,0.304 and -0.61,2.61 and 1.05,-0.69 and -0.343
CCCCN1CC=CC23O[C@@H]4C=CCCOC(=O)C4[C@H]2C(=O)N(C(C)CO)[C@@H]3C1=O (stereo not given in full),0.381 and 0.0105,-0.286 and -0.221,0.473 and -0.194,0.856 (inactive) and -0.0825 (inactive),-0.346 and 0.232,-0.662 and -0.551,-0.683 and -0.191,-0.934 and -0.0066,-0.135 and 0.176,0.958 and 1.07,0.228 and -0.107,-0.797 and -0.144,-0.321 and 0.0741,-0.495 and 0.257,-0.396 and 0.473,-0.0403 and -0.154,0.171 and 0.0637,0.179 and 0.0775,-0.19 and 0.191,-0.44 and -0.137
COC(=O)[C@@]1(Cc2ccc(OC)cc2)[C@H]2c3cc(C(=O)N(C)C)n(Cc4ccc(O)c(OC)c4)c3C[C@H]2CN1C(=O)c1ccccc1,1.17 and 1.27,0.714 and 0.773,1.08 and 0.94,-2.55 (inactive) and -2.51 (inactive),0.113 and 1.15,0.568 and -0.198,-0.14 and -0.143,0.418 and 0.592,-0.529 and -0.128,0.876 and 0.416,1.31 and 1.43,-1.33 and -1.83,-0.3 and -0.586,2.32 and 1.21,0.88 and 0.206,-0.208 and 0.201,-0.374 and 0.632,0.231 and 1.94,2.63 and 1.12,0.526 and 0.245
C[C@@H]1CC[C@@H](C(=O)O)N[C@H]1c1ccc(-c2ccco2)cc1,1.04,-0.187,-0.826,0.0295 (inactive),0.614,0.722,0.946,1.44,0.951,0.805,-1.68,-0.305,0.88,-0.547,-1.3,-0.096,-0.299,0.0023,0.195,0.0848
C=CCN(CCCC)C(=O)C1N(CCCCCCO)C(=O)C2C(C(=O)O)C3C=CC21O3 (stereo not given),1.64 and 0.937,-0.288 and -0.0191,1.02 and 0.849,0.671 (inactive) and -0.0103 (inactive),-1.87 and -1.39,-1.1,-1.93 and -1.35,-2.74 and -2.04,-2.67 and -3.18,-2.85 and -2.5,-0.498 and -0.27,0.227 and -0.883,-3.06 and -3.09,-0.494 and -0.605,0.169 and 0.392,-0.184 and -0.226,0.0048 and -0.138,-0.349 and -0.318,-0.423 and 0.349,-1.1 and -1.81
CC(CO)N1C(=O)[C@@H]2C3C(=O)OCCC=C[C@H]3OC23C=CCN(Cc2ccccc2)C(=O)[C@@H]13 (stereo not given in full),1.15 and 0.52,-0.2 and -0.173,0.139 and 0.407,-0.379 (inactive) and -0.024 (inactive),-0.602 and -0.115,-0.491 and -0.648,-0.91 and -1.81,-0.771 and -1.06,-1.02 and -0.657,1.24 and -0.563,0.0364 and -1.19,-1.12 and -0.667,-1.26 and -1.45,-0.792 and 0.0954,-0.803 and 0.748,-0.154 and -0.21,-0.291 and -0.154,0.211 and -0.246,1.29 and -0.62,-1.73 and -0.88
C=CCN(CCCCC)C(=O)C1N(c2ccc(CCO)cc2)C(=O)C2C(C(=O)O)C3C=CC21O3 (stereo not given),0.122 and -0.0398,-0.244 and -0.184,0.976 and 0.99,-0.296 (inactive) and 0.494 (inactive),-1.01 and -1.64,-1.29 and -1.34,-1.23 and -1.1,-0.937 and -1.43,-1.6 and -1.19,-1.49 and -1.34,-0.351 and -0.928,0.471 and -0.235,-2.25 and -3.05,-1.51 and -0.989,-0.455 and -0.143,-0.23 and -0.316,-0.0769 and -0.0866,-0.387 and -0.332,0.143 and 0.422,-2.97 and -1.37
CO[C@H]1COC(=O)CC=C[C@@H](C)COC(=O)[C@@H](OCc2ccccc2)C=C[C@@H]1C,0.661,-0.533,-1.54,0.19 (inactive),0.241,1.1,0.831,1.32,0.644,1.57,-0.418,-0.0629,1.32,-0.779,-2.05,-0.34,0.149,-0.378,0.417,0.205
COc1ccc(-c2ccc3c(n2)CCCN3CC(O)CN2CCCc3nc(-c4ccc(Br)cc4)ccc32)cc1 (stereo not given),1.01 and 0.727,0.507 and 0.293,0.0498 and 0.803,0.0317 (inactive) and -0.356 (inactive),0.829 and 0.6,0.682 and 0.382,0.476 and 0.459,0.868 and 0.601,0.372 and 0.291,1.33 and -1.05,0.363 and -0.763,-2.44 and -0.174,0.61 and 0.922,0.347 and 0.413,0.116 and -0.108,0.0994 and -0.006,0.896 and 0.233,0.202 and 0.309,0.498 and 0.282,2.04 and 1.76
C=CCN(C(=O)C(c1cccs1)N(C(=O)/C=C\C(=O)O)c1ccc(CCO)cc1)c1ccc(OC)cc1 (stereo not given),-0.087 and -1.23,-0.26 and 0.0389,0.822 and 1.13,0.0213 (inactive) and 0.54 (inactive),-1.94 and -2.06,-1.57 and -1.13,-1.46 and -2.92,-1.38 and -2.79,-2.88 and -3.33,-1.56 and -1.86,-1.01 and -1.64,-0.465 and -0.171,-3 and -5.82,-0.453 and -1.54,0.742 and -0.222,-0.203 and -0.27,-0.0709 and -0.138,-0.541 and -0.126,-1.16 and -1.72,-0.664 and -2.33
